Consider seven compounds from PubChem BioAssay (Tox21).

The structures appear in SMILES notation. Inconclusive results are not listed. Some compounds were tested as several samples or in several runs, with calls that do not always agree. Active and inactive are the calls of the source. Unless noted, calls come from the whole dose curve.

The nature of test [1]: Nuclear factor erythroid 2-related factor 2/antioxidant responsive element (Nrf2/ARE) small molecule agonists: qHTS cell viability counter screen in human keratinocytes (AID 1919968; active = well fitted curve in the direction sought with a large enough effect in the repeat runs; an effect the other way counts as inactive or inconclusive; note: nearly all actives have a fitted effect of over 55% in size). The procedure, abridged:
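Parallel cytotoxicity read: KeratinoSens HaCaT cells, compound treatment 23 h, viability by CellTiter-Fluor fluorescence 1 h post-reagent.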
For orientation: qHTS replaces the single test concentration by a dilution series.

Test [2] can be described thus: Nuclear factor erythroid 2-related factor 2/antioxidant responsive element (Nrf2/ARE) small molecule agonists: luciferase reporter gene qHTS assay in human keratinocytes (AID 1919969). Note: nearly all actives have a fitted effect of over 35% in size. Note: potency is the fitted concentration of half-maximal effect. For orientation: In a reporter assay the amount or activity of a reporter protein is the signal.
For test [3], the target named is Gonadotropin-releasing hormone receptor (Homo sapiens) (UniProt P30968). The experiment in a line: Human gonadotropin-releasing hormone receptor (GnRHR) small molecule agonists, calcium flux assay in GnRHR-HEK293 cells (AID 1920063). Note: nearly all actives have a fitted effect of over 35% in size. The procedure, abridged:
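Calcium flux, agonist mode, human GnRHR stably integrated in HEK293; dye 1 h at 37 C before compound; Ex/Em=480/540 kinetic read, 3 min; 15 concentrations, triplicate.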
In general terms: Calcium assays in cells follow changes in intracellular calcium, usually with a dye or a luminescent sensor.

Test [4] deals with KiSS-1 receptor (Homo sapiens) (UniProt Q969F8). As to the kind of experiment: Human kisspeptin (KISS1R) small molecule agonists, calcium flux assay in KISS1R-HEK293 cells (AID 1920064; active = well fitted curve in the direction sought with a large enough effect in the repeat runs; an effect the other way counts as inactive or inconclusive). The procedure, abridged:
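Triplicate 15-concentration series were applied to dye-loaded human KISS1R HEK293 cells, and agonist-evoked calcium fluorescence was captured for 3 min.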

A short description of test [5]: G protein-coupled receptor (GPCR) small molecule agonists, calcium flux assay: HEK293 wild type cell line counter screen (AID 1920065). In short, it runs like this: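 Non-specific calcium responders were flagged by adding DMSO-dissolved compounds to dye-loaded cells and reading 480/540 nm fluorescence each second for 3 min; ATP served as positive control.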
Test [6] in a line: p53 small molecule agonists, cell-based qHTS assay with human liver microsomes (AID 1963577).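 Note: p53 response element beta-lactamase reporter cells with liver microsomes plus NADPH.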 In short, it runs like this:
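Metabolically competent format: test substances, human liver microsomes and NADPH (both 0.5 mg/mL final) incubated with p53RE-bla cells 16 h at 37 C. Beta-lactamase reporter signal then quantified by fluorescence.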

Test [7] is described as follows: p53 small molecule agonists, cell-based qHTS assay with rat liver microsomes (AID 1963578). The procedure, abridged: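 Each plate received p53RE-bla cells, then compound, then rat liver microsomes and NADPH (both 0.5 mg/mL final). Plates were held 16 h at 37 C, and beta-lactamase activity was detected with LiveBLAzer over 2 h.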
Test [8] in a line: p53 small molecule agonists, cell-based qHTS assay with human liver microsomes: qHTS cell viability counter screen (AID 1963579). Note: nearly all actives have a fitted effect of over 45% in size. In short, it runs like this:
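Tox21 library compounds, delivered from DMSO stocks, were tested on p53RE-bla cells together with 0.5 mg/mL human liver microsomes and 0.5 mg/mL NADPH (final) over 16 h at 37 C; CellTiter-Glo luminescence served as the cytotoxicity measure.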

The nature of test [9]: p53 small molecule agonists, cell-based qHTS assay with rat liver microsomes: qHTS cell viability counter screen (AID 1963580). Note: nearly all actives have a fitted effect of over 45% in size. The procedure, abridged: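 After the beta-lactamase ratio was read, CellTiter-Glo was added to the same wells and luminescence measured at 30 min; cells had been treated 16 h at 37 C with compounds, rat liver microsomes and NADPH (0.5 mg/mL final each).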

Test [10] in a line: p53 small molecule agonists, cell-based qHTS assay: qHTS cell viability counter screen (AID 1963581). Note: nearly all actives have a fitted effect of over 45% in size. The procedure, abridged:
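Multiplexed with the reporter read, a CellTiter-Glo step (30 min, room temperature) gauges ATP-based viability of HCT-116 p53RE-bla cells after 16 h compound incubation at 37 C.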

The nature of test [11]: p53 small molecule agonists, cell-based qHTS assay (AID 1963582; active = well fitted activation curve with a large enough effect in the signal ratio in the repeat runs, not every such curve was filed as active; the % refers to the signal ratio). In short, it runs like this:
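Beta-lactamase reporter cells (p53RE-bla) treated with compounds for 16 h at 37 C; FRET substrate, 2 h, room temperature; fluorescence intensity.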

Test [12] deals with 5-hydroxytryptamine receptor 2A (Homo sapiens) (UniProt P28223). The experiment in a line: 5-hydroxytryptamine receptor 2A (HTR2A) small molecule antagonists, cell-based qHTS assay (AID 1963586). Note: nearly all actives have a fitted effect of over 45% in size. In short, it runs like this:
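CHO cells stably expressing human HTR2A were plated for 18 h at 37 C, then loaded with calcium dye for 1 h. Compounds were preincubated 5 min at room temperature before DOI (4 nM solution) was added. Kinetic fluorescence was read for 3 min.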

The target is the same in test [13]. The experiment in a line: 5-hydroxytryptamine receptor 2A (HTR2A) small molecule agonists, cell-based qHTS assay (AID 1963587). Note: nearly all actives have a fitted effect of over 30% in size. In short, it runs like this:
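CHO cells stably expressing human HTR2A, plated 18 h, loaded with calcium dye 1 h at 37 C. Agonist mode: compounds added and intracellular calcium fluorescence recorded kinetically for 2 min at 1 sec intervals.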

Test [14] has as its target Muscarinic acetylcholine receptor M1 (Homo sapiens) (UniProt P11229). As to the kind of experiment: Cholinergic receptor muscarinic 1 (CHRM1) small molecule antagonists, cell-based qHTS assay (AID 1963588). Note: nearly all actives have a fitted effect of over 40% in size. The procedure, abridged: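 Compounds were tested at 15 concentrations in three independent runs. Dye-loaded CHRM1-CHO cells were exposed 5 min at room temperature before stimulation by acetylcholine added at 50nM. Intracellular calcium was read kinetically on FDSS for 3 min.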

The target is the same in test [15]. As to the kind of experiment: Cholinergic receptor muscarinic 1 (CHRM1) small molecule agonists, cell-based qHTS assay (AID 1963589). Note: nearly all actives have a fitted effect of over 35% in size. In short, it runs like this:
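qHTS, 15-point titration, 3 independent runs: compounds pin-transferred onto dye-loaded CHRM1-CHO cells (human M1), calcium fluorescence followed every second to detect agonism.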

The nature of test [16]: cAMP Responsive Elements (CRE) small molecule agonists, cell-based qHTS assay (AID 1963590). In short, it runs like this: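 Quantitative HTS for CRE agonists: HEK 293T CRE-bla cells, overnight plating, 3 h compound incubation at 37 C/5% CO2, then 2 h room-temperature LiveBLAzer B/G FRET substrate loading.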
A short description of test [17]: cAMP Responsive Elements (CRE) small molecule antagonists, cell-based qHTS assay (AID 1963591; active = well fitted inhibition curve with a large enough effect in the signal ratio in the repeat runs, not every such curve was filed as active; the % refers to the signal ratio). The procedure, abridged: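 Fluorescence intensity from cleaved LiveBLAzer B/G substrate (2 h, room temperature) quantified CRE-bla activity in HEK 293T cells exposed 3 h to compound with 0.25 uM final NKH477.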
Test [18] deals with Beta-2 adrenergic receptor (Homo sapiens) (UniProt P07550). As to the kind of experiment: Adrenergic beta2 receptor (ADRB2) small molecule antagonists, cell-based qHTS assay (AID 1963592). Note: series mostly up to about 92 µM; nearly all actives have a fitted effect of over 50% in size. The procedure, abridged: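 Assay format: CHO-ADRB2 cells, 18-20hr seeding at 37C/5% CO2, then compound plus 1nM isoproterenol agonist mix for 0.5hr RT. Homogeneous time-resolved fluorescence cAMP detection after 1hr, expressed as 665/615 nm ratio.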
Chain of Beta-2 adrenergic receptor (Homo sapiens) (P07550 whole entry, looked up): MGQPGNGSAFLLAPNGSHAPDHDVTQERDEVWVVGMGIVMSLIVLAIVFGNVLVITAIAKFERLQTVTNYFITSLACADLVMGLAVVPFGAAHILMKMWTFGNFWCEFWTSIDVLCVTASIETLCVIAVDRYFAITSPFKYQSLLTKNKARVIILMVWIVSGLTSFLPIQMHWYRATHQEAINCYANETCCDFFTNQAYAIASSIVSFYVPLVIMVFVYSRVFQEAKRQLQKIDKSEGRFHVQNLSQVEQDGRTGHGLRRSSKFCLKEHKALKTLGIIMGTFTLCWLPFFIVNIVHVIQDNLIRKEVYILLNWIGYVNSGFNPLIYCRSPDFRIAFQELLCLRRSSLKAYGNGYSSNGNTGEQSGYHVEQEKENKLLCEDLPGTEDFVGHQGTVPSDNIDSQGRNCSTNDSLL

The target in test [19] is D(2) dopamine receptor (Homo sapiens) (UniProt P14416). As to the kind of experiment: Dopamine D2 receptor (DRD2) small molecule agonists, cell-based qHTS assay (AID 1963594). Note: nearly all actives have a fitted effect of over 35% in size. In short, it runs like this:
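HEK293 cells stably expressing human DRD2, pre-treated with PDE inhibitor Ro20-1724 (0.1 mM final) and compound 10 min at room temperature, then stimulated with NKH477 (200nM […]) for 30 min. cAMP read by HTRF (665/620 nm).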

Test [20] has the same target. The experiment in a line: Dopamine D2 receptor (DRD2) small molecule antagonists, cell-based qHTS assay (AID 1963595; active = well fitted inhibition curve with a large enough effect in the signal ratio in the repeat runs, with a control signal flat; the % refers to the signal ratio). In short, it runs like this: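 Human DRD2 antagonist qHTS measuring cAMP by HTRF. The cells are exposed to compound for 10 min, then to NKH477 (200 nM) and quinpirole (12 nM) for 30 min at RT, with Ro20-1724 (0.1 mM) present throughout.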

Chain of KiSS-1 receptor (Homo sapiens) (Q969F8 whole entry, looked up): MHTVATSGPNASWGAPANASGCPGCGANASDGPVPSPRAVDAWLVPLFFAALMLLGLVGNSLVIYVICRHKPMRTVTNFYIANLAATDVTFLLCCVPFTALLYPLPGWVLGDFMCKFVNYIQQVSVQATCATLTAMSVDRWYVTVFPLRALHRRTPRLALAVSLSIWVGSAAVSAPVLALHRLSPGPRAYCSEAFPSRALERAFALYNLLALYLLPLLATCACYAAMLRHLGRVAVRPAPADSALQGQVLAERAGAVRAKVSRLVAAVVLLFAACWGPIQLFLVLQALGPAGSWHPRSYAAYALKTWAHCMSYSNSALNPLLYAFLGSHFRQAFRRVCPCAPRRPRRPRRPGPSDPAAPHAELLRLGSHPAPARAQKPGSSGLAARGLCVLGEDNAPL
Chain of D(2) dopamine receptor (Homo sapiens) (P14416 whole entry, looked up): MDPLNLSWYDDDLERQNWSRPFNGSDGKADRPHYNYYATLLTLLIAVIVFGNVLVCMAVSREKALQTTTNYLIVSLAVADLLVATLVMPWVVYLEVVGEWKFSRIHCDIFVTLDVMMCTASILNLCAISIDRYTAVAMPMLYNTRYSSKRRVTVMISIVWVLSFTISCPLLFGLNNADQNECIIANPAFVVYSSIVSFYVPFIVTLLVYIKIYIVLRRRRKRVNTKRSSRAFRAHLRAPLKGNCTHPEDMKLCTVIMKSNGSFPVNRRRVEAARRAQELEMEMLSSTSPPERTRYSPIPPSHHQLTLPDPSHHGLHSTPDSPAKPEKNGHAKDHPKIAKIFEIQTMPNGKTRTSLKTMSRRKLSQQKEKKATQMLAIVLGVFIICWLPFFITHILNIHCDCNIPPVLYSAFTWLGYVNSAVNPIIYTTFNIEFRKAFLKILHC
Chain of 5-hydroxytryptamine receptor 2A (Homo sapiens) (P28223 whole entry, looked up): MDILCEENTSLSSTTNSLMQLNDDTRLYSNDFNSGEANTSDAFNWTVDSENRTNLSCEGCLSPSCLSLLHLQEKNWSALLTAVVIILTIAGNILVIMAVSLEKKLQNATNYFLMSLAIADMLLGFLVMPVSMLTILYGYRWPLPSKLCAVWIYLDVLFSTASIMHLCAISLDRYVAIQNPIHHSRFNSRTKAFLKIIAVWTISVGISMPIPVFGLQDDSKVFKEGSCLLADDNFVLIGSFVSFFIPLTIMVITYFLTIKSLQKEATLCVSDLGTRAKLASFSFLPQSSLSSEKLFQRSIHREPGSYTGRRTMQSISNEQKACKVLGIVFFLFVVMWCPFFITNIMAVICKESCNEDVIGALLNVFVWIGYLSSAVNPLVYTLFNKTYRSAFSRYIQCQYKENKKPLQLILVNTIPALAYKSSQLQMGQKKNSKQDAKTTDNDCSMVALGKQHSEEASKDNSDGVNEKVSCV
Chain of Muscarinic acetylcholine receptor M1 (Homo sapiens) (P11229 whole entry, looked up): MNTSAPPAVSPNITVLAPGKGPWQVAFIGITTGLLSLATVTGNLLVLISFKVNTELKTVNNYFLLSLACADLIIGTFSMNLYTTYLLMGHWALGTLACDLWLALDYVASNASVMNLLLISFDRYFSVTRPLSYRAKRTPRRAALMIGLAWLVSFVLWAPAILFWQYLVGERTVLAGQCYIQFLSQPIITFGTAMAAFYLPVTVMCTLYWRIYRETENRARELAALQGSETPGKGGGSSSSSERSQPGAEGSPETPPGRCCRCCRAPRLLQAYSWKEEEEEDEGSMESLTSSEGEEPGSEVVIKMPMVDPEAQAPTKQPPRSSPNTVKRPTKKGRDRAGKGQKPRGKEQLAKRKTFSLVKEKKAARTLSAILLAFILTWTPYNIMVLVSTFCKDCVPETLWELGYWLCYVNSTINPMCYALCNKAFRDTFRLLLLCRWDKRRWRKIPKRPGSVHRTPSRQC
Chain of Gonadotropin-releasing hormone receptor (Homo sapiens) (P30968 whole entry, looked up): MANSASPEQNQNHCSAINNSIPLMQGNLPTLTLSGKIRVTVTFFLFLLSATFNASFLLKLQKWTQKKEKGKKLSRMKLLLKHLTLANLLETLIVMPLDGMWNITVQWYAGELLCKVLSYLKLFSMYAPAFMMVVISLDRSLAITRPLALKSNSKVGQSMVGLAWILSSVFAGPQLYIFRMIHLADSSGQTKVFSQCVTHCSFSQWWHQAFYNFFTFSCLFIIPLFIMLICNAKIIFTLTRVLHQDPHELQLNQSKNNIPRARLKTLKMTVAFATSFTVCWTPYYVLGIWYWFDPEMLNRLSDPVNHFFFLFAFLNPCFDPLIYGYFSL

Regarding `O=C1C(N(CO)C(=O)NCO)N(CO)C(=O)N1CO` (centres undefined), the Potency entry in test [1], in [2], in test [3], in test [4], in test [5] and in test [6] was “inactive” throughout. For the same compound, the Potency result in test [7], in test [8], in test [9], in test [10], in test [11] and in test [12] was “inactive” each time. The Potency entry in [13], in test [14], in test [15], in test [16], in test [17] and in test [18] was “inactive” each time. In addition, the Potency result in test [19] and in test [20] was “inactive” throughout.

As for `O=S(=O)(O)c1ccc2cc(O)ccc2c1`, the Potency entry in test [1], in [2], in [3], in test [4], in [5] and in [6] was “inactive” throughout. In addition, the Potency entry in [7], in [8], in test [9], in test [10], in test [11] and in test [12] was “inactive” each time. Besides, the Potency result in test [13], in test [14], in test [15], in test [16], in [17] and in test [18] was “inactive” each time. Besides, the Potency result in [19] and in test [20] was “inactive” each time.

As for `CCCCCCCCCCCCc1ccccc1`, the Potency entry in [1], in test [3], in test [4], in [5], in test [6] and in test [7] was “inactive” throughout. Further, the Potency entry in [8], in [9], in test [10], in test [11], in test [12] and in test [13] was “inactive” each time. For the same compound, the Potency result in [14], in test [15], in test [16], in test [17], in test [18] and in test [19] was “inactive” in each case. Moreover, the Potency result in [20] was “inactive”. Moreover, the Potency in [2] is 61.2 µM (active) and inactive.

For `CC(=O)OC[C@H]1O[C@@](COC(C)=O)(O[C@H]2O[C@H](COC(C)=O)[C@@H](OC(C)=O)[C@H](OC(C)=O)[C@H]2OC(C)=O)[C@@H](OC(C)=O)[C@@H]1OC(C)=O`, the Potency result in test [1], in [2], in test [3], in test [4], in test [5] and in test [6] was “inactive” throughout. The Potency entry in test [7], in test [8], in test [9], in test [10], in test [11] and in test [12] was “inactive” each time. Also, the Potency entry in test [13], in [14], in [15], in test [16], in test [17] and in [18] was “inactive” throughout. Further, the Potency entry in [19] and in test [20] was “inactive” in each case.

On to `C=CC(=O)NC(C)(C)CS(=O)(=O)O`, for which the Potency entry in test [1], in [2], in test [3], in [4], in test [5] and in test [6] was “inactive” in each case. For the same compound, the Potency result in test [7], in [8], in test [9], in [10], in test [11] and in test [12] was “inactive” each time. Further, the Potency entry in [13], in [14], in test [15], in test [16], in [17] and in [18] was “inactive” throughout. In addition, the Potency result in test [19] and in test [20] was “inactive” throughout.

`C=CC(C)(C)C`: the Potency entry in test [1], in test [2], in [3], in [4], in test [5] and in test [6] was “inactive” each time. Besides, the Potency result in [7], in test [8], in test [9], in test [10], in [11] and in [12] was “inactive” each time. For the same compound, the Potency result in test [13], in test [14], in test [15], in test [16], in [17] and in test [18] was “inactive” in each case. The Potency result in test [20] was “inactive”.

Turning to `CCC(=O)O`, the Potency result in test [1], in test [2], in test [3], in [4], in [5] and in test [6] was “inactive” each time. Also, the Potency result in test [7], in test [8], in test [9], in test [10], in [11] and in test [12] was “inactive” throughout. The Potency result in [13], in test [14], in test [15], in test [16], in test [17] and in [18] was “inactive” throughout. Further, the Potency result in test [19] and in [20] was “inactive” each time.
